Reference: PubChem BioAssay (NCI)
Compounds without any hit were thinned out: in the full panel of roughly 79,000, 15% have a hit. Active and inactive are the calls of the source. No stated cut-off is given here; in the data, active means growth inhibition above about 70%; inactive means the rest.

Assays:
[1] = NCI Yeast Anticancer Drug Screen. Data for the rad50 strain (AID 155);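 further: 0% = growth of vehicle-only cultures of the same strain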; conditions: S. cerevisiae rad50 strain growth inhibition, hits give high values
Summary of the method: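 Inhibition values express reduced yeast growth in compound-treated cultures relative to vehicle-treated controls.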

[2] = NCI Yeast Anticancer Drug Screen. Data for the mec2-1 strain (AID 157); conditions: S. cerevisiae mec2-1 strain, hits give high values
Summary of the method: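 Compounds were applied to mec2-1 yeast cells. Their growth was then compared with that of vehicle-treated cultures to give growth inhibition.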

[3] = NCI Yeast Anticancer Drug Screen. Data for the sgs1 mgt1 strain (AID 161);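 further: 0% = growth of cultures given vehicle only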; conditions: S. cerevisiae sgs1 mgt1 strain, hits give high values
Summary of the method: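 This yeast growth screen uses a strain with defined DNA-repair lesions; compound-treated growth is compared with vehicle-treated growth.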

[4] = NCI Yeast Anticancer Drug Screen. Data for the cln2 rad14 strain (AID 165);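 further: 0% = growth equal to vehicle treated cultures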; conditions: S. cerevisiae cln2 rad14 strain, hits give high values
Summary of the method: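 Strain: cln2 rad14 yeast, altered in cell cycle control and DNA damage repair. Read-out: growth inhibition vs vehicle.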

[5] = NCI Yeast Anticancer Drug Screen. Data for the bub3 strain (AID 167); conditions: S. cerevisiae bub3 mutant strain, hits give high values
Summary of the method: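 Steps: expose the mutant yeast strain to compound; grow alongside vehicle-treated cultures; measure growth; express inhibition against the vehicle cultures.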

[6] = NCI Yeast Anticancer Drug Screen. Data for the mlh1 rad18 strain (AID 175); conditions: S. cerevisiae mlh1 rad18 strain growth inhibition, hits give high values
Summary of the method: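 A repair-deficient yeast strain is exposed to test compound, and growth is scored relative to vehicle-treated controls.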

[7] = at 5.0 µM (retest, dose inferred, filed as 0.5)
[8] = at 50.0 µM (retest, dose inferred, filed as 5.0)

Measured: growth inhibition

CCOc1c(Br)cc(/C=C(\C)[N+](=O)[O-])cc1OC
inactive: [1]; [7] 2% | [1]; [8] 7% | [1]; at 50.0 µM 61.9% | [2]; [7] -1% | [2]; [8] 9% | [3]; [7] 6% | [3]; [8] 9% | [4]; [7] -1% | [4]; [8] -3% | [5]; [7] -4% | [5]; [8] 2% | [6]; [7] -5% | [6]; [8] 4%
active: [2]; at 50.0 µM 78.5% | [3]; at 50.0 µM 87.3% | [4]; at 50.0 µM 93.4% | [5]; at 50.0 µM 72.5% | [6]; at 50.0 µM 79.7%

CCOP(=O)(N=Nc1cccnc1)OCC
inactive: [1]; [7] -2% | [1]; [8] -17% | [1]; at 50.0 µM 14% | [2]; [7] 2% | [2]; [8] -10% | [2]; at 50.0 µM 6.35% | [3]; [7] -1% | [3]; [8] -11% | [3]; at 50.0 µM 5.05% | [4]; [7] 1% | [4]; [8] -17% | [4]; at 50.0 µM 59.8% | [5]; [7] 1% | [5]; [8] -3% | [5]; at 50.0 µM 20.1% | [6]; [7] 2% | [6]; [8] -17% | [6]; at 50.0 µM 39.1%

O=C1c2ccccc2CCC1Br (stereo not given)
active: [1]; [8] 99% | [1]; at 50.0 µM 99% | [2]; [8] 99% | [2]; at 50.0 µM 99.1% | [3]; [8] 98% | [3]; at 50.0 µM 99.2% | [4]; [8] 99% | [4]; at 50.0 µM 98.6% | [5]; [8] 99% | [5]; at 50.0 µM 98.7% | [6]; [8] 99% | [6]; at 50.0 µM 99%
inactive: [1]; [7] -20% | [2]; [7] 11% | [3]; [7] -3% | [4]; [7] -18% | [5]; [7] -27% | [6]; [7] -13%

Cc1ccc([NH-])cc1C.Cc1ccc([NH-])cc1C.[Cl][Pt+2][Cl]
inactive: [1]; [7] 4% | [1]; [8] 21% | [1]; at 50.0 µM 34.2% | [2]; [7] -1% | [2]; [8] 9% | [2]; at 50.0 µM 19.8% | [3]; [7] 5% | [3]; [8] 58% | [3]; at 50.0 µM 62.5% | [4]; [7] -8% | [4]; [8] 12% | [4]; at 50.0 µM -32.4% | [5]; [7] -8% | [5]; [8] 4% | [5]; at 50.0 µM 10.8% | [6]; [7] 6% | [6]; [8] 49%
active: [6]; at 50.0 µM 81.5%

C/C=C1/C(=O)O[C@]23C=C[C@@H]4C(C(=O)OC)=CO[C@H](O[C@@H]12)[C@@H]43
inactive: [1]; [7] 28% | [2]; [7] 41% | [3]; [7] 63% | [4]; [7] 32% | [4]; [8] 64% | [5]; [7] 61% | [6]; at 50.0 µM 66%
active: [1]; [8] 82% | [1]; at 50.0 µM 91.9% | [2]; [8] 98% | [2]; at 50.0 µM 93.8% | [3]; [8] 98% | [3]; at 50.0 µM 93.6% | [4]; at 50.0 µM 89.5% | [5]; [8] 96% | [5]; at 50.0 µM 92.5% | [6]; [7] 88% | [6]; [8] 98%

O=[N+]([O-])c1c[c]([Hg][Cl])c(O)[c]([Hg][Cl])c1
inactive: [1]; [7] 44% | [2]; [7] 52% | [6]; [7] 41%
active: [1]; [8] 99% | [1]; at 50.0 µM 88.7% | [2]; [8] 99% | [2]; at 50.0 µM 92.4% | [3]; [7] 100% | [3]; [8] 78% | [3]; at 50.0 µM 92.4% | [4]; [7] 94% | [4]; [8] 97% | [4]; at 50.0 µM 91% | [5]; [7] 99% | [5]; [8] 91% | [5]; at 50.0 µM 90.1% | [6]; [8] 99% | [6]; at 50.0 µM 89.2%

O=[N+]([O-])/C=C/c1ccc(Cl)cc1
inactive: [2]; [7] 59% | [3]; [7] 54% | [4]; [7] 19% | [5]; [7] 45%
active: [1]; [7] 79% | [1]; [8] 99% | [1]; at 50.0 µM 99% | [2]; [8] 100% | [2]; at 50.0 µM 99.8% | [3]; [8] 100% | [3]; at 50.0 µM 99.5% | [4]; [8] 99% | [4]; at 50.0 µM 99% | [5]; [8] 99% | [5]; at 50.0 µM 99.5% | [6]; [7] 80% | [6]; [8] 99% | [6]; at 50.0 µM 99.5%

CC(C)(C)[Si](OC(=O)N(CCCl)CCCl)(c1ccccc1)c1ccccc1
inactive: [1]; [7] 22% | [1]; at 50.0 µM 67.2% | [2]; [7] 10% | [2]; at 50.0 µM 20.8% | [3]; [7] 13% | [4]; [7] 19% | [4]; at 50.0 µM 68.4% | [5]; [7] -2% | [5]; at 50.0 µM 68.6% | [6]; [7] 15%
active: [1]; [8] 82% | [2]; [8] 76% | [3]; [8] 82% | [3]; at 50.0 µM 79.5% | [4]; [8] 83% | [5]; [8] 93% | [6]; [8] 85% | [6]; at 50.0 µM 90.3%

ClCC[Se](Cl)(Cl)c1ccccc1
inactive: [1]; [7] 33% | [1]; at 50.0 µM 42.9% | [2]; [7] 19% | [2]; [8] 20% | [2]; at 50.0 µM 55.6% | [3]; [7] 29% | [3]; [8] 48% | [4]; [7] 25% | [4]; [8] 44% | [4]; at 50.0 µM 60.5% | [5]; [7] 6% | [5]; [8] 46% | [5]; at 50.0 µM 53.2% | [6]; [7] 33% | [6]; [8] 68%
active: [1]; [8] 75% | [3]; at 50.0 µM 72% | [6]; at 50.0 µM 86.2%

CC([CH2][Hg][Cl])c1ccccc1 (stereo not given)
active: [1]; [7] 99% | [1]; [8] 99% | [1]; at 50.0 µM 99.3% | [2]; [7] 100% | [2]; [8] 100% | [2]; at 50.0 µM 99.5% | [3]; [7] 100% | [3]; [8] 99% | [3]; at 50.0 µM 99.6% | [4]; [7] 99% | [4]; [8] 99% | [4]; at 50.0 µM 99.5% | [5]; [7] 99% | [5]; [8] 99% | [5]; at 50.0 µM 99.6% | [6]; [7] 100% | [6]; [8] 99% | [6]; at 50.0 µM 99.5%
